Here are results for 52 compounds from ChEMBL document CHEMBL4513216, “Probing the Open Global Health Chemical Diversity Library for Multistage-Active Starting Points for Next-Generation Antimalarials” (ACS Infect Dis, 2020).

SMILES strings stand for the structures. The campaign covered roughly 68,000 compounds. About 2,700 (4%) showed an effect of 50% or more. The list comes from a sample in which strong results are over-represented; it also holds similar structures and randomly drawn compounds.

The experiment relates to Plasmodium berghei. The experiment can be described thus: Screen against P. berghei liver stage (PbLuc), transformed with Luciferase, at 2uM. The settings on record: tested at 2 uM. Type of experiment: functional, HepG2.
As to `CCOCC1CN(CC2CC2)Cc2nn(C)cc21` (configuration not stated), the INHIBITION worked out at 4.99%. Under `Cc1cc(C)n(C2CN(Cc3noc(C4CC4)n3)C2)n1` stands -14.28%. Under `Cc1ccc(CN2C[C@H]3CN(C(=O)c4ccno4)CCN3C2=O)cc1` stands 2.66%; under `Cc1cc(C(F)(F)F)nn1CCCNC(=O)C1CCC1`, 31.12%.

For the compound `CC1CCN(CCNC(=O)c2scnc2Cl)CC1`, the INHIBITION is reported as 47.87%.

Consider `CCS(=O)(=O)CCN1CCN(C2CCC(C(C)C)CC2)CC1` (configuration not stated), for which the INHIBITION was determined as 20.83%. The same measure for `Cn1ccnc1C(=O)N[C@@H]1CN(Cc2ccoc2)[C@@H]2CCCO[C@@H]21`: 26.76%. With `Cc1ccccc1OCCCC(=O)N1CCCC(n2cncn2)C1` (configuration not stated), the INHIBITION is 39.54%. With `NC(=O)CN1CCCN(C(=O)c2ccc(SC(F)F)cc2)CC1`, the INHIBITION is 2.31%.

As to `Cc1nc(N2CCN(C(=O)c3ccsc3)CC2)c2cnn(C)c2n1`, the INHIBITION is 42.11%. Turning to `Cc1ccsc1-c1nccn1CCN(C)S(C)(=O)=O`, the INHIBITION is 4.48%. In the case of `COc1ccc(CS(=O)(=O)CC(=O)NCc2ccccc2F)cc1F`, the INHIBITION is given as 6.13%.

In the case of `COC(=O)c1ccc(S(=O)(=O)N2CCCn3ncnc32)s1`, the INHIBITION was 59.68%. In the case of `CC1CN(c2ncnc3sccc23)CCN1c1nccs1` (configuration not stated), the INHIBITION is 38.01%. Take `COc1cccc(CN2CCc3nc(C(=O)NCC(C)C)sc3CC2)c1`: the INHIBITION is recorded as -4.19%. The same measure for `COc1ccc(CN2CCOC[C@H](Oc3cccnc3)C2)cc1`: 27.04%; for `Cc1cc(C(O)CCNC(=O)c2ccc(Cl)s2)c(C)o1` (configuration not stated): -16.88%. With `CN(Cc1nc(C2CC2)no1)C(=O)c1cccc(CC2CCNCC2)c1`, the INHIBITION is -11.41%. Under `CCc1nnc(C(C)N(C)Cc2c(C)nn(-c3ccccc3)c2C)o1` (configuration not stated) stands 63.1%; under `CCCC1(CO)CCCN(C(=O)CNC(C)=O)C1` (configuration not stated), 15.27%; under `O=C(c1cnccn1)N1C[C@@H]2CN(Cc3cccnc3)CCO[C@@H]2C1`, 0.54%. `COCCOC(=O)N1C[C@@H]2CC[C@H]1CN(C1Cc3ccccc3C1)C2`: the INHIBITION was -31.79%. For `CC(C)n1ccnc1CN1CCOC(CCc2ccccc2)C1` (configuration not stated), the INHIBITION is 50.32%. The same measure for `O=C(NCCN1CCOCC1)NCC(O)c1cccc(F)c1` (configuration not stated): -27.69%; for `FC(F)(F)CCc1ccnc(NCc2csc(N3CCOCC3)n2)n1`: -17.11%; for `CC1CN(c2ncnc3c2cnn3C)CCN1c1nccs1` (configuration not stated): 57.16%.

On to `O=C(N1CCCC1)N1CCCC2(CCN(c3ccsc3)C2=O)C1` (configuration not stated), for which the INHIBITION is 45.82%. For the compound `CCOc1cccc2c1OCC(=O)N(c1ccc(N(C)C)cc1)C2`, the INHIBITION is on record as 43.74%. Regarding `Cc1cc(N2CCN(C(=O)c3cnn(C(C)C)c3)CC2)cc(C)n1`, the INHIBITION turned out to be 44.95%. Under `Cc1cc(C)c(CNC(=O)NCc2nnc3n2CCCC3)c(=O)[nH]1` stands -47.98%; under `Cc1ccc(C2COCCN2C(=O)c2ccc(C)s2)o1` (configuration not stated), 3.63%; under `CN1CCCC[C@@H]2[C@H]1[C@@H](c1ccccc1)CCN2C(=O)c1ccccc1`, -60.34%.

In the case of `Cc1ccccc1NC(=O)NCCn1nc(C(F)(F)F)n(C)c1=O`, the INHIBITION came to 16.54%. With `COCC(O)CN1CCC(NC(=O)c2ccccc2Cl)CC1` (configuration not stated), the INHIBITION is listed as -41.8%. In the case of `CS(=O)(=O)CCCNC1(c2cccc(Cl)c2)CCCC1`, the INHIBITION is reported as 17.2%. Under `O=C(Nc1c(N2CCCC2)cccc1N1CCCC1)c1ccccn1` stands 32.26%; under `COc1cccc(-c2cc(NCCO)nc3[nH]ccc23)n1`, 0.51%.

As for `COCc1nc(-c2ccnc(N3CCNCC3)n2)no1`, the INHIBITION is listed as -8.07%. As for `Cc1ncn(-c2cc(N3CCN(S(C)(=O)=O)CC3)ncn2)c1C`, the INHIBITION worked out at 43.28%. For the compound `Cc1cc(S(=O)(=O)Nc2cccc(OC(F)F)c2)sc1C(=O)O`, the INHIBITION worked out at 68.61%.

Consider `O=C(Cn1cccnc1=O)NCc1cccnc1OCC(F)(F)F`, for which the INHIBITION came out at 3.95%. The same measure for `CCc1nnc(CN(C)Cc2nc(-c3ccccc3Cl)oc2C)o1`: 15.84%; for `CCc1cc(CNC(=O)N2Cc3ccccc3N(C)CC2C)[nH]n1` (configuration not stated): -19.7%; for `CSc1ccc(C(C)NC(=O)c2cc(C)on2)cc1` (configuration not stated): -121.09%. The same measure for `Cc1cc(NC(=O)CN(C)CC2CCCN2c2cccnn2)n(C)n1` (configuration not stated): 51.03%. For the compound `COc1ccc(CNC(C)c2ccc3[nH]c(=O)[nH]c3c2)cc1` (configuration not stated), the INHIBITION is 3.9%.

`COc1ccc(F)cc1-c1ccccc1CC1(C(=O)O)CCOCC1`: the INHIBITION was 53.95%. The same measure for `Cc1cc(C(F)(F)F)cc(N2C[C@@H](CN3CCOCC3)[C@@H](CO)C2)n1`: -18.71%; for `Cc1ccccc1C(NC(=O)CCCS(C)(=O)=O)C(C)(C)C` (configuration not stated): 33.22%. Under `CCN1CCC(CC(=O)NCC(O)c2ccc3ccccc3c2)CC1` (configuration not stated) stands 52.08%. Under `CC(CC(=O)O)CC(=O)Nc1sc2c(c1C(N)=O)CCc1ccccc1-2` (configuration not stated) stands -0.22%; under `Cc1ncnc2c1CCN(Cc1cccs1)CC2`, -8.24%.
